Bioassay records as filed in PubChem.
ClpP mod: qHTS Assay for Activators of ClpP. purified B. subtilis ClpP, FRET peptide cleavage, 20 min. Potency, µM (titrated, usually from 57.5 µM), without a hit: at the highest dose activity change, negative = active. 340,000 tested, 1.9% active. AID 651965, 2013; active = well fitted falling curve with a large enough effect; inconclusive = small, poorly fitted or top-dose-only effect; inactive = no such curve, though single readings can be large or run the other way; also: potency is read from the fitted curve at half-maximal effect; the source files actives as falling curves though it sought activators and does not explain the sign; nearly all actives have a fitted effect of over 65% in size
Target sequence (P80244 whole entry, looked up): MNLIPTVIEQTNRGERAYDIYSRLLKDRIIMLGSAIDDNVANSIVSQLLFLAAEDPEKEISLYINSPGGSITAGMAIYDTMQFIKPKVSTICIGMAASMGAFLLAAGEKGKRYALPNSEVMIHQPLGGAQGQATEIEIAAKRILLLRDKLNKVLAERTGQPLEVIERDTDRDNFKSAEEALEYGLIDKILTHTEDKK
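Purified B. subtilis ClpP, 10 microg/mL final in Tris/HCl pH8 with KCl, BSA, glycerol and Tween-20, cleaved an Abz/nitrotyrosine-quenched decapeptide. Fluorescence (ex 320, em 430) was read at 0 and 20 min at room temperature. Delta was normalized to 5.8 microM ADEP and DMSO/no-enzyme controls.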
GLP1R ag: qHTS of GLP-1 Receptor Agonists; 380,000 tested, 0.007% active; Glucagon-like peptide 1 receptor (Homo sapiens), P43220; AID 624172, 2012; Potency, µM (titrated, usually from 45.6 µM), inactives show at the highest dose activation, actives largely listed as activators; HEK293 GLP-1R CRE-luciferase, luminescence, 4-6 h; cells express a hypersensitive GLP-1R form; also: potency is read from the fitted curve at half-maximal effect; % of control where 0% means no effect
DRD3 agonist: qHTS of D3 Dopamine Receptor Agonist: qHTS | D(3) dopamine receptor (Homo sapiens), P35462 | D3R DiscoveRx beta-arrestin cells, luminescence, 90 min | max activation, % | 410,000 tested, 0.58% active | AID 652048, 2013; in the data active = max activation above about 30%; also: 0% is about no effect
Target sequence (P35462 whole entry, looked up): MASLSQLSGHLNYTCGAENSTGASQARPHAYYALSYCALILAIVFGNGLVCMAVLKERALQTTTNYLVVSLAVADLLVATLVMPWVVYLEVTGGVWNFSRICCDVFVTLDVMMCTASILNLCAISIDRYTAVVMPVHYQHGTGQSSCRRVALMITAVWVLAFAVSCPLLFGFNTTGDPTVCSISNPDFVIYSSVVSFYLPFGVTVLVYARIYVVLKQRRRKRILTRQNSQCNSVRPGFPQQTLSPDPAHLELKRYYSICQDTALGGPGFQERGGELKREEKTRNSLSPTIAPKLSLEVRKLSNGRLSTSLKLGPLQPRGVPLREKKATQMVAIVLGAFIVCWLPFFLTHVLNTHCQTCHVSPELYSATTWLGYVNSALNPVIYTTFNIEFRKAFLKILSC
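Agonist mode: compounds and dopamine controls were applied to plated cells for 90 min at 37 degrees C after an overnight attachment at 1500 cells/well. Luminescent read-out followed 30 - 60 minutes at room temperature with DiscoveRx detection reagent.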
HEK293 tox: qHTS of GLP-1 Receptor Inverse Agonists: Cytotox Screen; Potency, µM (highest dose often 38.3 µM), for the others: at the top dose activity change, negative = inhibition, hits mostly inhibitors; 410,000 tested, 0.13% active; HEK293 cAMP-luciferase reporter cells, luminescence, 24 h; AID 624418, 2012;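 also: loss of luciferase light is scored as toxicity; potency is read from the fitted curve at half-maximal effect; % is scaled to controls: 0 for no effect and ±100 for the full control effect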
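Step one: seed cells (200 cells/uL, DMEM with 10% Nu serum, 1% pen-strep). Step two: 12-hour incubation at 37 deg C. Step three: pin 23 nL compound, incubate 24 hr. Step four: add luciferase reagent, read luminescence 12 min later.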
DRD3 antagonist: qHTS of D3 Dopamine Receptor Antagonist: qHTS | D3R cells, DiscoveRx beta-arrestin luminescence, antagonist mode; stronger effect = lower value | max response, negative = inhibition, % | 360,000 tested, 2.5% active | AID 652054, 2013; in the data active = max response below about -50%; inconclusive = no clear call, values can overlap the other calls; also: % is scaled to controls: 0 for no effect and ±100 for the full control effect
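Cells expressing the human receptor were seeded at 1500 cells/well, incubated overnight at 37 degrees C in 5% CO2, then exposed to library compounds with dopamine controls for 90 minutes at 37 degrees C before luminescent detection.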
GLP1R inv ag: qHTS of GLP-1 Receptor Inverse Agonists (Inhibition Mode) | HEK293 GLP-1R CRE-luciferase, luminescence, 24 h; GLP-1R form is constitutively active | 410,000 tested, 1.6% active | Glucagon-like peptide 1 receptor (Homo sapiens), P43220 | AID 624417, 2012 | Potency, µM (highest dose often 38.3 µM), without a hit: top-dose activity change, negative = inhibition, actives largely listed as inhibitors; also: potency is read from the fitted curve at half-maximal effect; % is scaled to controls: 0 for no effect and ±100 for the full control effect; nearly all actives have a fitted effect of over 55% in size
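Inverse agonism was detected as reduced cAMP-driven luciferase luminescence after 24 h compound treatment. The cells were HEK293 clones expressing constitutively active human GLP-1R with the reporter. Reporter-only and GPR119 cell lines served as counterscreen controls.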
Numbers without * were called inactive; ? = inconclusive; · = no result shown; [ ] = another dose, or the depositor's remark. Hits are enriched below; roughly 5.7% of the tested compounds scored in any of these assays. Unless noted, calls follow the shape of the dose curve; as a rule, active = well fitted curve in the direction sought with a large enough effect; inconclusive = small, poorly fitted or top-dose-only effect, or another doubt; inactive = no such curve, though single readings can be large; an effect the other way counts as inactive or inconclusive.

SMILES	ClpP mod	GLP1R ag	DRD3 agonist	HEK293 tox	DRD3 antagonist	GLP1R inv ag
CCCc1cc(=O)n2[nH]c(C)cc2n1	31.6µM*	3.7%	1.5	6.0%	-0.5	5.9%
CSc1nc(=O)n(-c2ccccc2)c(C)c1C(C)=O	0.6%	-11.5%	33.6*	5.9%	16.9	0.0%
Cc1nn(CC(=O)NCc2ccc(F)cc2)c2ccccc12	-3.9%	·	-10.0	9.4%	·	-5.0%
CC1(C)C2CCC(CN=C(N)CSS(=O)(=O)O)C1C2 (stereo not given)	-2.1%	1.8%	-17.9	0.2%	-99.5*	15.5%
CCCN1Cc2cccc(C(=O)N3CCN(c4cc(Cl)ccc4C)CC3)c2C1=O	-4.8%	-2.2%	-4.5	5.5%	-50.8*	-4.3%
N#Cc1ccccc1Cn1c(=O)n(CCCC(=O)NCc2ccc3c(c2)OCO3)c(=O)c2sccc21	-0.3%	·	7.0	0.5%	·	1.4%
Cc1ccnc(NS(=O)(=O)c2ccc(N3C(=O)C4CCCCC4C3=O)cc2)n1 (stereo not given)	·	5.4%	-5.1	-11.8%	6.2	10.2%
CC(=O)c1oc2ccccc2c1N	-16.5%	-0.1%	24.0	5.9%	-13.6	0.0%
COCCCNCCCCOc1ccc(Br)cc1C	-1.7%	0.4%	-25.0	-3.6%	-97.0*	2.82µM*
O=c1oc(-c2ccco2)nc2ccccc12	-7.2%	-7.4%	0.3	-8.7%	-56.5*	19.7%
O=C1CC2C(CCC23OCCO3)c2ccc3ccccc3c21 (stereo not given)	-2.1%	6.5%	-2.4	16.6%	-12.8	-6.6%
Cc1ccc(CN2C(=O)CSC2c2ccccc2F)cc1 (stereo not given)	-0.6%	10.8%	-6.9	17.9%	-14.9	10µM*
O=C(Nc1cccc(C(=O)N2CCCCC2)c1)c1nsc2ccccc12	0.2%	·	5.6	0.3%	·	-7.4%
CCn1c(=S)sc2c(=O)n(CC(=O)Nc3cccc(Cl)c3)c(C)nc21	-1.9%	-1.0%	-2.3	?	-1.7	7.94µM*
O=C(O)c1cc2cccc([N+](=O)[O-])c2[nH]1	0.6%	·	·	·	·	·
CCOc1ccccc1NC(=O)c1c(NC(=O)c2cccc(C)c2)sc2c1CCCC2	4.9%	·	8.5	-21.7%	·	6.9%
CC(NC(=S)NC1CCC(C(C)(C)C)CC1)c1ccccc1 (stereo not given)	1.8%	3.8%	3.8	-10.6%	-1.5	10µM*
CCc1ccc(-n2c(CCC(=O)O)ccc2-c2cccs2)cc1	-15.2%	·	-3.6	5.9%	·	-25.1%
C=CCOc1ccc(C2N3CC4(CC)CN2CC(CC)(C3)C4=O)cc1 (stereo not given)	0.6%	4.6%	1.7	-1.1%	-6.6	11.2µM*
Cc1ccnc(NS(=O)(=O)Cc2ccccc2)c1	39.8µM*	-0.6%	-4.6	-13.4%	1.9	0.0%
Cc1cccc(-c2nc(CN3CCCC(C(=O)N4CCN(c5cc(Cl)ccc5C)CC4)C3)c(C)o2)c1 (stereo not given)	-12.4%	·	-11.7	?	·	?
Cc1ccc(S(=O)(=O)N(CC(=O)NCc2cccs2)c2ccccc2)cc1	-2.4%	-4.0%	-30.2	0.3%	-66.1*	?
CN(CC(=O)Nc1ccccc1C(F)(F)F)C(=O)c1ccc(-c2ccc(Cl)cc2)o1	-2.3%	2.5%	4.1	-2.4%	-10.8	?
CCOC(=O)c1sc2nc(CC(=O)OC)nc(NCc3ccco3)c2c1C	28.2µM*	1.5%	0.4	-0.2%	2.9	24.6%
CC(C)(C)c1ccc(S(=O)(=O)/C=C/C#N)cc1	1.1%	·	·	·	·	·
SMILES	ClpP mod	GLP1R ag	DRD3 agonist	HEK293 tox	DRD3 antagonist	GLP1R inv ag
COc1cccc(CN2CCCC(C(=O)N3CCCCC3)C2)c1OC (stereo not given)	-2.7%	5.6%	-6.0	-1.5%	-61.4*	1.1%
O=C(O)c1cccc(S(=O)(=O)Nc2ccc3[nH]c(=O)[nH]c3c2)c1	·	2.3%	-10.0	29.9%	-24.3	29.3%
COc1ccc(Br)cc1CN(C)CC(=O)Nc1cccc(S(=O)(=O)N2CCCC2)c1	·	14.5%	-16.3	-3.7%	-7.4	?
COc1ccccc1N1CCN(CCCCN2C(=O)C3CCCCN3C2=O)CC1 (stereo not given)	-0.4%	10.3%	-35.0	-18.4%	-77.4*	-15.1%
CCOC(=O)C1(CCc2ccccc2)CCN(Cc2cc(OC)c(OC)cc2OC)CC1	1.5%	1.6%	-12.0	12.4%	-13.0	?
CCOc1ccccc1CN1CCCC(C(=O)c2ccc(OC)c(OC)c2)C1 (stereo not given)	-19.4%	6.8%	-14.6	-6.5%	-50.8*	-28.1%
CCCc1cc(C(=O)Cc2ccc(C(=O)OCC)o2)c(O)cc1O	-3.7%	-0.3%	0.5	8.7%	6.5	?
C=Cc1ccc(COc2ccc3oc(-c4ccccc4)c(C(=O)OCC)c3c2)cc1	3.8%	·	-1.7	-4.8%	·	-3.0%
COc1ccc(Cl)cc1C(=O)NCc1nnnn1-c1ccccc1	1.0%	·	-24.7	2.4%	·	0.0%
CCCCNC(=O)CCCCCn1c(=O)[nH]c2cc(C(=O)OC)ccc2c1=O	-1.6%	-3.3%	-4.7	-0.1%[7.66 µM]	-0.7	-17.1%[7.66 µM]
Nc1ccc(N2CCN(CCCCN3C(=O)C4CCCN4C3=O)CC2)cc1 (stereo not given)	-6.2%	-1.2%	-3.7	-18.8%	-15.9	-22.8%
COc1ccc(N2C(=O)C3CC(C)=C(C)CC3C2=O)c(OC)c1 (stereo not given)	-0.4%	4.8%	2.3	3.9%	-15.8	7.5%
Cc1cccc(NC(=O)CC2SC(=O)N(c3ccccc3)C2=O)c1 (stereo not given)	35.5µM*	-19.4%	-9.5	8.7%	2.2	0.0%
NC(=O)c1nsc(C(=O)N(Cc2ccc(F)cc2)C(C(=O)NC2CCCC2)c2ccco2)c1N (stereo not given)	-0.1%	3.3%	-6.7	2.3%	0.9	-10.7%
O=C(Cn1cc(/C=N/NC(=O)c2cccc3ccccc23)c2ccccc21)Nc1ccc(F)cc1	?	-0.7%	1.7	6.9%	-20.8	1.58µM*
Fc1cc(F)nc(NCc2ccccc2)n1	2.7%	-0.5%	36.8*	10.5%	12.4	2.4%
CC(C)Oc1ccc(CNC(=O)c2ccc(NC(=O)c3nsc4ccccc34)cc2)cc1	?	·	10.4	3.4%	·	1.4%
CC(NC(=O)CCSc1nc(-c2ccc3c(c2)OCO3)cc(C(F)(F)F)n1)c1ccccc1 (stereo not given)	31.6µM*	-7.0%	-6.2	-9.5%	-18.7	?
CCn1c(Cc2ccccc2)nnc1SCC(=O)Nc1ccc2c(c1)OCCO2	1.1%	3.4%	35.4*	-20.3%	18.1	0.0%
